Reference: PubChem BioAssay AID743279 (National Center for Advancing Translational Sciences (NCATS), 2014)
The campaign covered roughly 360,000 compounds. About 17,000 (4.7%) were called active. Roughly 5% stayed inconclusive and do not appear here. No stated cut-off is given here; in the data, active means activity change below about -50%; inconclusive means mostly about -30% to -49%; inactive means weaker than that. The sample as a whole holds a higher share of actives than the screen did.

Test: qHTS for Inhibitors of Inflammasome Signaling: IL-1-beta AlphaLISA Primary Screen
Settings: THP-1 LPS/ATP IL-1B secretion, 16 h; at 57.5 µM, stronger effect = lower value
In short: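 Secreted IL-1B measured by AlphaLISA bead assay after 16 h compound exposure of THP-1 cells; compounds (final up to 57.5 uM) added 1 h before LPS (250 ng/mL) and ATP (1.25 mM) stimulation; lower signal means less secretion.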
On the % scale 0 is the no-effect control and ±100 the full control effect.

SMILES | activity change
CCCNC(=O)CSc1nc(Cc2ccccc2)nc2ccccc12 | -58.7% (active)
COc1cc(/C=C(/NC(=O)c2ccc(Cl)cc2Cl)C(=O)O)cc(OC)c1OC | 2.22% (inactive)
O=S1(=O)C[C@@H](N2CCN(CCO)CC2)[C@H](COCc2ccccc2)N1 | -19.7% (inactive)
CCOc1ccc(CN2CCCN(C)CC2)cc1 | 14.6% (inactive)
CC(C)c1ccc(-c2nn[nH]n2)cc1 | -4.8% (inactive)
COc1cc(Cl)ccc1OCc1cc(C(=O)N2CC[C@@H]3CCCC[C@H]3C2)no1 | -82.6% (active)
CCCc1cc(=O)n2[nH]c(SCc3ccccc3)nc2n1 | 12.3% (inactive)
NC1=C([N+](=O)[O-])C(c2ccccc2)C2=C(CCCC2=O)O1 (stereo not drawn) | 23.3% (inactive)
Cc1cc(N2CCN(C)CC2)nc2ccc(NC(=S)N3CCOCC3)cc12 | -0.695% (inactive)
COc1ccccc1-n1c(SCC(=O)Nc2ccc(Cl)cc2)nc(O)c(Cc2ccccc2)c1=O | 0% (inactive)
COCCCNC(=O)Cc1ccc(-n2c(C)nc3cccnc32)cc1 | 22.7% (inactive)
COC(=O)N/N=C/c1cn(CCCOc2ccc(C)cc2)c2ccccc12 | -91% (active)
CC(=O)OCc1cc(=O)n(C)c(=O)n1C | 18.2% (inactive)
NC(=O)C1(Nc2ccccc2Cl)CCCC1 | -1.93% (inactive)
CCn1c(SCC(=O)N2CCCC2=O)nc2ccccc21 | -4.32% (inactive)
CCc1c(C)nc2c(OC)cccc2c1Cl | -3.94% (inactive)
COc1ccc(NC(=O)c2cc(=O)[nH]c3ccccc23)cc1S(=O)(=O)N1CCOCC1 | -13.1% (inactive)
S=C(NN=C1CCN(Cc2ccccc2)CC1)NC1CCCCC1 | 0% (inactive)
O=C(Nc1ccc(N2CCCC2=O)cc1)c1cncc(Br)c1 | 1.56% (inactive)
COc1ccccc1CNC(=O)Cn1c(=O)oc2cc(Cl)ccc21 | -3.46% (inactive)
O=C(CO/N=C/c1ccc(OC(F)F)cc1)NCc1ccc(F)cc1 | -66.2% (active)
COc1ccc(C(C(=O)Nc2c(C)cccc2C)N2CCN(c3ccc(C)cc3)CC2)cc1 (stereo not drawn) | -9.64% (inactive)

SMILES | activity change
COC(=O)c1ccccc1N=Nc1c(C)[nH][nH]c1=O | 1.34% (inactive)
COc1ccc(-c2cc(C(=O)NCCCN3CCCC3=O)c3ccccc3n2)cc1OC | 0% (inactive)
O=C(CCc1ccccc1)Nc1ncc([N+](=O)[O-])s1 | -59.9% (active)
Nc1nc(NC(=O)/C=C/c2ccc(F)cc2)nn1-c1ccccc1 | -2.85% (inactive)
CCN(CC)CCn1c2c(c(SCC(=O)Nc3ccc(C(C)C)cc3)nc1=O)CCC2 | 7.71% (inactive)
CCOc1ccc(CCN2C(=O)C(=O)N([C@@H](CC(C)C)CN3CCC[C@H]3CN3C(=O)C(=O)NC[C@@H]3Cc3ccccc3)C[C@@H]2CC(C)C)cc1 | -1.26% (inactive)
COc1ccc2oc(=O)cc(-c3cc4ccccc4o3)c2c1 | -52.1% (active)
COCCn1c(SCC(=O)Nc2ccc(F)cc2F)nc2c(c1=O)SCC2 | 18.2% (inactive)
COc1ccc(C(C(=O)NCc2ccccc2)N(Cc2cccs2)C(=O)c2cnccn2)cc1 (stereo not drawn) | 3.36% (inactive)
Oc1c(Cl)cc(Cl)cc1/C=N/c1ncn[nH]1 | -20.2% (inactive)
O=C(CCNC(=O)c1ccccc1Cl)NCc1ccco1 | 2.08% (inactive)
COc1cc2c(cc1OC)CN(CC(=O)Nc1ccc(F)cc1)CC2 | 14% (inactive)
CC(=O)Nc1ccc(S(=O)(=O)NC(C)C(=O)OCC(=O)NC2CCCC2)cc1 (stereo not drawn) | 0% (inactive)
COc1ccc(/C=C2/CCCc3ccccc3C2=O)cc1 | 0% (inactive)
COc1ccc(C2CC(c3cccs3)=NN2C(=O)CSc2nnc(N)s2)cc1OC (stereo not drawn) | -61.5% (active)
COc1cc(CN2CCC(n3nccc3NC(=O)CCCc3ccccc3)CC2)ccc1O | 0% (inactive)
CC(=O)OC[C@@H]1CN(Cc2ccccc2)C[C@H](n2cnc3c(NCc4ccco4)ncnc32)O1 | 16.4% (inactive)
CC1(c2ccccc2)CC(C)(C)N(C(=O)c2cc([N+](=O)[O-])cc([N+](=O)[O-])c2)c2ccccc21 (stereo not drawn) | 5.37% (inactive)
Cc1cccc(NC(=O)c2sc3nc(N4CCOCC4)c4c(c3c2N)CCCC4)c1 | 11.3% (inactive)
CCC(=O)N1CCC(C)(C(=O)Nc2cc(OC)c(OC)c(OC)c2)C1 (stereo not drawn) | 33.3% (inactive)
CC(O)CNCCOc1cccc(Oc2ccccc2)c1 (stereo not drawn) | -29% (inactive)
